HEK293 tox = HEK 293 cell cytotoxicity; HEK 293 viability, ATP luminescence (CellTiter-Glo), 48-72 h; Potency, µM (titrated, usually from 115 µM), actives largely listed as inhibitors; 94,000 tested, 6.6% active; further: nearly all actives have a fitted effect of over 60% in size
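CellTiter-Glo luminescence (cellular ATP) was read after 48 or 72 hr of compound exposure at 37 degree Celsius. Cells were HEK 293 plated at 250 cells/well.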
3T3 cytotox = NIH 3T3 cell cytotoxicity. Potency, µM (top dose mostly 96.7 µM), actives largely listed as inhibitors. NIH 3T3 viability, CellTiter-Glo ATP luminescence, 48-72 h. 94,000 tested, 4.3% active; further: nearly all actives have a fitted effect of over 55% in size
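Cytotoxicity was measured by CellTiter-Glo ATP luminescence after 48 or 72 h compound exposure at 37 °C. Mouse NIH 3T3 fibroblasts were seeded at 400 cells/well and dosed by 23 nL pin transfer.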
hNpr1 antagonist = blocks ANP-stimulated signaling of human Npr1 receptor; P16066; HEK293 hNpr1 GloSensor cGMP, ANP-stimulated luminescence; Potency, µM (highest dose often 46.3 µM), actives largely listed as inhibitors; 76,000 tested, 1.6% active; AID 1347048; calls by dose curve; further: nearly all actives have a fitted effect of over 60% in size
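HEK293 cells stably expressing human Npr1 and cGMP GloSensor pGS-40F, loaded 2 h with 2% GloSensor reagent, given compound 30 min at room temperature. Luminescence read before and 20 min after 0.1 nM hNppA.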
FLuc inh = blocks purified firefly luciferase enzyme activity; purified P. pyralis luciferase, luminescence, biochemical; 76,000 tested, 2.5% active; P08659; Potency, µM (doses to about 115 µM), hits mostly inhibitors; further: nearly all actives have a fitted effect of over 65% in size
Target sequence (P08659 whole entry, looked up): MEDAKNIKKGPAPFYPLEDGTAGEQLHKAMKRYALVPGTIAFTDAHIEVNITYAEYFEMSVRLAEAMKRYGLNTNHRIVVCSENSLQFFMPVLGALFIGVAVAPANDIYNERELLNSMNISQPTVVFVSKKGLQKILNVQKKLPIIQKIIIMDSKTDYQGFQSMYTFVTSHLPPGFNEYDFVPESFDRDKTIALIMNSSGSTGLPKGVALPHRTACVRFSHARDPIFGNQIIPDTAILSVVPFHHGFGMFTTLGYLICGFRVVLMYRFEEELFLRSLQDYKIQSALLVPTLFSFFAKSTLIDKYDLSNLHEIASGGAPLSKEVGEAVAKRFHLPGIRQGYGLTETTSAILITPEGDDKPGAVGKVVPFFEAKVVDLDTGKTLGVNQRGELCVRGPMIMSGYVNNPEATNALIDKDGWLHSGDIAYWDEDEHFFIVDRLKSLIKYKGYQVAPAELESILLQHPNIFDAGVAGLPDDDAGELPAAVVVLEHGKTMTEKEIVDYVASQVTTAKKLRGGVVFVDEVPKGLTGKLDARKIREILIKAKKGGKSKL
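Inhibitors were tested against purified firefly luciferase in a biochemical, low-substrate format (both substrates at 10uM) and luminescence measured with a CCD imager.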
GPT2 inhibitor = blocks human glutamate pyruvate transaminase 2; Q8TD30; Recombinant GPT2, coupled pyruvate oxidase/HRP Amplex Red fluorescence; Potency, µM (top dose mostly 57.7 µM), hits mostly inhibitors; 100,000 tested, 0.25% active; AID 1671188; further: nearly all actives have a fitted effect of over 60% in size
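GPT2 10ng/uL, a-KG 250uM, L-Ala 2mM, HEPES pH7.5 + 0.0001% Tween; 30 min RT. Then Amplex mix (PO/HRP/ThPP), 30 min RT dark, fluorescence. AOA 50uM used as positive control.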
Hits are given with their value. Only some compounds are listed: those with a hit (about 10% of all), similar ones and a draw of the others. Unless noted, the call rests on the fitted dose curve; in most records, active means well fitted curve in the direction sought with a large enough effect; inconclusive means small, poorly fitted or top-dose-only effect, or another doubt; inactive means no such curve, though single readings can be large; an effect the other way counts as inactive or inconclusive.

Results for CC(=O)c1cccc(C(=O)N2CCC3(CC2)N=C(c2ccc(C)cc2)NO3)c1 ?
HEK293 tox: inconclusive; 3T3 cytotox: inactive; hNpr1 antagonist: inactive; FLuc inh: inconclusive; GPT2 inhibitor: inactive

How did O=C(NCc1cccs1)c1ccc2nc(-c3cccnc3)oc2c1 do in these assays?
HEK293 tox: inactive; 3T3 cytotox: inactive; GPT2 inhibitor: inactive

How did COc1ccc(-c2noc([C@@H]3C[C@@H](O)CN3Cc3ncc[nH]3)n2)cc1 do in these assays?
HEK293 tox: inactive; 3T3 cytotox: inactive; hNpr1 antagonist: inactive; FLuc inh: inconclusive; GPT2 inhibitor: inactive

Results for CN(C)[S+](=O)([O-])c1ccc2c(c1)OCCN(Cc1cccc(Cl)c1)C2 ?
HEK293 tox: 79.4µM; 3T3 cytotox: inconclusive; hNpr1 antagonist: inactive; FLuc inh: inactive; GPT2 inhibitor: inactive

What do the screens show for `Cc1cccn2c(CC(=O)N[C@H](c3ccccn3)C3CC(O)C3)cnc12` (some centres undefined)?
HEK293 tox: inactive; 3T3 cytotox: inactive; hNpr1 antagonist: inactive; FLuc inh: inactive; GPT2 inhibitor: inactive

Results for Cc1ccc(NC2=N[C@H]3[C@@H](O)[C@H](O)C[C@H](C(=O)N4CCC(C(N)=O)CC4)[C@H]3S2)cc1 ?
HEK293 tox: inactive; 3T3 cytotox: inactive; hNpr1 antagonist: inactive; FLuc inh: 50µM; GPT2 inhibitor: inactive

How did O=C(NCC1CCCO1)c1ccc(-c2ccc(N3CCCCC3)nc2)cc1 (centres undefined) do in these assays?
HEK293 tox: inactive; 3T3 cytotox: inactive; hNpr1 antagonist: inactive; FLuc inh: inconclusive; GPT2 inhibitor: inactive

What do the screens show for `OCc1cccc(-c2cc(-c3ccncc3)c3cncn3c2)c1`?
HEK293 tox: 25µM; 3T3 cytotox: 13µM; hNpr1 antagonist: inactive; FLuc inh: inactive; GPT2 inhibitor: inactive

What do the screens show for `CCOc1ccc(CC(=O)NC2CCN(c3cc(-c4cccs4)[nH]n3)C2)cc1` (centres undefined)?
HEK293 tox: 45µM; 3T3 cytotox: 16µM; hNpr1 antagonist: inactive; FLuc inh: inactive; GPT2 inhibitor: inconclusive

What do the screens show for `COCC(=O)N1CCC(c2noc(COc3ccc(F)cc3)n2)CC1`?
HEK293 tox: inactive; 3T3 cytotox: inactive; GPT2 inhibitor: inactive

What do the screens show for `O=C(NC1CCN(c2cc(-c3ccccc3)[nH]n2)CC1)c1cc(F)ccc1Cl`?
HEK293 tox: inconclusive; 3T3 cytotox: inconclusive; hNpr1 antagonist: inactive; FLuc inh: inactive; GPT2 inhibitor: inactive

What do the screens show for `C[C@]1(CO)[C@H]2Cc3sc(NC(=O)c4ccc(F)cc4)nc3[C@@H](CC(=O)NC3CCCC3)[C@]2(C)CC[C@H]1O`?
HEK293 tox: inconclusive; 3T3 cytotox: 45µM; hNpr1 antagonist: inactive; FLuc inh: inactive; GPT2 inhibitor: inconclusive

How did OC[C@@H]1CN(Cc2cccc3[nH]ccc23)C[C@H]1c1ccncc1 do in these assays?
HEK293 tox: inactive; 3T3 cytotox: inactive; hNpr1 antagonist: inactive; FLuc inh: inactive; GPT2 inhibitor: inactive

What do the screens show for `CC1(C(=O)NCc2cccnc2)CCCc2cnc(Nc3ccccc3)nc21` (centres undefined)?
HEK293 tox: inactive; 3T3 cytotox: inconclusive; hNpr1 antagonist: inactive; FLuc inh: inactive; GPT2 inhibitor: inactive

What do the screens show for `CSc1ccc(-c2cccc(C(=O)NCC(=O)NCc3cccc(F)c3)c2)cc1`?
HEK293 tox: inconclusive; 3T3 cytotox: inconclusive; GPT2 inhibitor: inactive

Results for O=C(NCc1ccccc1)c1ccccc1OC1CN(Cc2cccnc2F)C1 ?
HEK293 tox: inconclusive; 3T3 cytotox: inconclusive; GPT2 inhibitor: inactive

What do the screens show for `COc1ccc(-c2cnc([C@@H]3COCCN3Cc3cn(C)c4ccccc34)[nH]2)cc1`?
HEK293 tox: inconclusive; 3T3 cytotox: 63.1µM; hNpr1 antagonist: inconclusive; FLuc inh: inactive; GPT2 inhibitor: inactive

Results for CCc1ccc(N2CC(c3noc(-c4ccc(OC)cc4OC)n3)CC2=O)cc1 (centres undefined) ?
HEK293 tox: inconclusive; 3T3 cytotox: inconclusive; hNpr1 antagonist: inactive; FLuc inh: inactive; GPT2 inhibitor: inactive

What do the screens show for `Cc1nn(-c2ccccc2)c2c1C(C1CC1)N(C1CN(C(=O)c3ccc(C(F)(F)F)cc3)C1)C2=O` (centres undefined)?
HEK293 tox: inconclusive; 3T3 cytotox: inactive

Results for COc1ccc(-c2nnc([C@H]3CCN(S(=O)(=O)Cc4ccccc4)C3)o2)cc1 ?
HEK293 tox: inconclusive; 3T3 cytotox: inconclusive; hNpr1 antagonist: inactive; FLuc inh: 50µM; GPT2 inhibitor: inactive

How did CC(N)(Cc1ccc(O)c(O)c1)C(=O)O (centres undefined) do in these assays?
GPT2 inhibitor: 8.9µM

What do the screens show for `c1ccc(OCC2CN(Cc3ccncc3)CC23CN(c2ccccc2)C3)cc1` (centres undefined)?
HEK293 tox: inconclusive; 3T3 cytotox: 89µM; hNpr1 antagonist: inactive; FLuc inh: inactive; GPT2 inhibitor: inactive

Results for CCOC(=O)[C@H]1C[C@]2(CCCCNC2=O)N(C(=O)Cc2ccc(OC)cc2)[C@H]1c1ccco1 ?
HEK293 tox: inactive; 3T3 cytotox: inconclusive

What do the screens show for `COc1ccccc1-c1cc(C(=O)NCC2CCCCC2)c2cnn(C)c2n1`?
HEK293 tox: inactive; 3T3 cytotox: inactive

How did Cc1cc(F)cc(CN2CCOc3cc([S+](=O)([O-])N(C)C)ccc3C2)c1 do in these assays?
HEK293 tox: 79.4µM; 3T3 cytotox: 39.8µM; hNpr1 antagonist: inactive; FLuc inh: inactive; GPT2 inhibitor: inactive

What do the screens show for `CC(C)c1ccccc1NC(=O)Cn1cccc1-c1nc(-c2ccc(F)cc2)no1`?
HEK293 tox: inactive; 3T3 cytotox: inactive; hNpr1 antagonist: inactive; FLuc inh: inactive; GPT2 inhibitor: inactive

Results for COc1ccc(F)cc1-c1ccc(CN2CCC(N[S+](=O)([O-])c3c(C)noc3C)C2)cc1 (centres undefined) ?
HEK293 tox: 45µM; 3T3 cytotox: inconclusive

How did CCOC(=O)N1CCC(NCc2cccnc2Oc2ccccc2C)CC1 do in these assays?
HEK293 tox: inactive; 3T3 cytotox: inactive; hNpr1 antagonist: inactive; FLuc inh: inactive; GPT2 inhibitor: inactive

How did COc1ccc(S(=O)(=O)N2CCC(OCc3noc(C4CCCO4)n3)CC2)cc1 (centres undefined) do in these assays?
HEK293 tox: inactive; 3T3 cytotox: inactive; GPT2 inhibitor: inactive

What do the screens show for `COC(=O)c1cccc2nc([C@H]3CCN(Cc4ccccc4C)C3)oc12`?
HEK293 tox: 89.1µM; 3T3 cytotox: inconclusive; hNpr1 antagonist: inactive; FLuc inh: inactive; GPT2 inhibitor: inactive

How did O=C(NC1CCNCC1)c1cc(C2CC2)nc2onc(C3CCCN3)c12 (centres undefined) do in these assays?
HEK293 tox: inactive; 3T3 cytotox: inactive; GPT2 inhibitor: inactive

Assay outcomes from PubChem.
